This note sets out measurements from PubChem BioAssay (Tox21).

Results filed as inconclusive are left out. Active and inactive are the calls of the source. Calls follow the shape of the full dose curve.
% is scaled to controls: 0 for no effect and ±100 for the full control effect; potency is read from the fitted curve at half-maximal effect.

Chain of Progesterone receptor (Homo sapiens) (P06401 whole entry, looked up): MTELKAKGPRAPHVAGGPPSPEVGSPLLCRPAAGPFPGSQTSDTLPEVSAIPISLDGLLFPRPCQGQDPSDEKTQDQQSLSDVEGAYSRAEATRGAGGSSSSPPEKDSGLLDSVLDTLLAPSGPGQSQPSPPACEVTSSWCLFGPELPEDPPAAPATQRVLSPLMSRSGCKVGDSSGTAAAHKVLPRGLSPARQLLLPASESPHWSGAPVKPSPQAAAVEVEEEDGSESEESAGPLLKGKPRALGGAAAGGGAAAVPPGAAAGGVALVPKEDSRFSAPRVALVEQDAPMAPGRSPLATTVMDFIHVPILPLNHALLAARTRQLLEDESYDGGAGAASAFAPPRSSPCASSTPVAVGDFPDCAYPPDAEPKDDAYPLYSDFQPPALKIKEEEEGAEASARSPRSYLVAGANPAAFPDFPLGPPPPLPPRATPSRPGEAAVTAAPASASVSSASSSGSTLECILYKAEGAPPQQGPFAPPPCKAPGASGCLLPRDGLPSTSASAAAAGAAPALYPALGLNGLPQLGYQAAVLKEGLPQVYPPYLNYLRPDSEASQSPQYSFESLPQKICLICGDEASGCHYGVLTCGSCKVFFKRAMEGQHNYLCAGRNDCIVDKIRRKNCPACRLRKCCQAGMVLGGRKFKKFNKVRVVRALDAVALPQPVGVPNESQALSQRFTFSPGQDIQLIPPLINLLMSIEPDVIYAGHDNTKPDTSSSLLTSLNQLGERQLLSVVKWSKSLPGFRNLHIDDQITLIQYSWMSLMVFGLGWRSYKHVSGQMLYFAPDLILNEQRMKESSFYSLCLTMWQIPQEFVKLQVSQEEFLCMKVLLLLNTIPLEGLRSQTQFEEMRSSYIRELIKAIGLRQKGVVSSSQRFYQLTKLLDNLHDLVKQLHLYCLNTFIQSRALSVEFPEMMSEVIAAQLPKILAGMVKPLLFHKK

The target in the assay is Progesterone receptor (Homo sapiens) (UniProt P06401). Description: qHTS assay to identify small molecule agonists of the progesterone receptor (PR) signaling pathway (AID 1346784). Also: nearly all actives have a fitted effect of over 30% in size. The following applies: PR-UAS-bla HEK293T, beta-lactamase FRET ratio, 16 h; series mostly up to 92.4 µM; activation: at the top concentration. From the text:
U.S. Tox21 Program National Center for Advancing Translational Sciences [NCATS] NIH Chemical Genomics Center [NCGC] U.S. Environmental Protection Agency [EPA] National Institutes of Environmental Health Sciences [NIEHS] National Toxicology Program [NTP] U.S. Food and Drug Administration [FDA] […] Endocrine disrupting chemicals (EDCs) and their interactions with steroid hormone receptors like PR causes disruption of normal endocrine function. To identify the compounds that activate PR signaling, a PR-UAS-bla GripTite cell line i.e. PR-UAS-bla HEK 293T (Invitrogen, Carlsbad, CA, USA) containing a beta-lactamase reporter gene under the control of an Upstream Activator Sequence (UAS) was used to screen Tox21 10K compound library.
Tox21 Assay Protocol Summary: PR-UAS-bla HEK 293T cells were dispensed at 3,000 cells/5 uL of assay medium containing 2% charcoal stripped FBS per well into black wall/clear-bottom 1536-well plates using a Multidrop Combi (ThermoFisher Scientific, Waltham, MA) dispenser. After the assay plates were incubated at a 37C and 5% CO2 for 6hr, 23 nL of compounds dissolved in DMSO, positive controls or DMSO only was transferred to the assay plate by a Pintool station (Kalypsys, San Diego, CA). The plates were incubated at 37C and 5% CO2 for 16hr. Then 1 uL of LiveBLAzer B/G FRET substrate was added using a BioRAPTR FRD (Flying Reagent Dispenser, Aurora Discovery, San Diego, CA). After the plates were incubated at room temperature for 2 hours, fluorescence intensity was measured by an Envision plate reader (PerkinElmer, Shelton, CT).
In general terms: In qHTS, concentration-response curves come from the screen itself.
Consider `C/C(=N\O)[C@@H](C)NCC(C)(C)CN[C@H](C)/C(C)=N/O`, for which the “activation” value is -1.07% [at 42.5 µM] (inactive).

As for `CCCNC(C)(C)COC(=O)c1ccccc1`, the “activation” value is -1.15% [at 42.5 µM] (inactive).

Turning to `CCOC(=O)[C@H](CCc1ccccc1)N[C@@H](C)C(=O)N1Cc2cc(OC)c(OC)cc2C[C@H]1C(=O)O`, the “activation” value was -0.612% [at 42.5 µM] (inactive).

`C=C(C)C(=O)OCCOP(=O)(O)O`: the “activation” value is 0.195% (inactive).

For `COC(=O)c1ccc2cc(C(=O)OC)ccc2c1`, the activation is 2.44% [at 19 µM] (inactive).

Take `Cc1c(C(=O)NCCO)[n+](=O)c2ccccc2n1[O-]`: the “activation” value was 0.378% [at 42.5 µM] (inactive).

On to `Cc1ccc([N+](=O)[O-])cc1Cl`, for which the “activation” value is -0.179% (inactive).

`CO[C@@]1(NC(=O)CSCC#N)C(=O)N2C(C(=O)O)=C(CSc3nnnn3C)CS[C@@H]21`: the “activation” value is 0.444% [at 42.5 µM] (inactive).

For the compound `CCCOCCC`, the “activation” value was -3.62% (inactive).

As for `N#Cc1ccc(C(c2ccc(C#N)cc2)n2cncn2)cc1`, the “activation” value is -1.29% [at 42.5 µM] (inactive).

As to `Cc1ccsc1C(=CCCN1CCC[C@@H](C(=O)O)C1)c1sccc1C`, the “activation” value was -0.708% [at 42.5 µM] (inactive).

`C[C@]12CCC(=O)C=C1CC[C@@H]1[C@@H]2CC[C@@]2(C)[C@H]1CC[C@]2(O)C(=O)CO`: the Potency is 8.41 µM (active).

On to `CN(C)Cc1ccccc1`, for which the “activation” value was 0.75% (inactive).

On to `CCOC(=O)C(Br)c1ccccc1` (stereo not given), for which the “activation” value was -0.852% (inactive).

For the compound `O=C1CCCc2ccccc21`, the “activation” value is 0.512% (inactive).

Turning to `C=CC(C)(O)CC/C=C(\C)CCC=C(C)C` (stereo not given), the “activation” value was 3.29% (inactive).

Take `CC/C=C\CCOC(=O)C(C)C`: the “activation” value was 0.462% (inactive).

On to `C=CC1CO1` (stereo not given), for which the “activation” value was 0.121% (inactive).

Turning to `COC(=O)c1ccc(OC)cc1`, the “activation” value is 0.558% (inactive).

In the case of `COc1cc(C)ccc1C(C)C`, the “activation” value was 1.77% (inactive).

For `CCCCCOc1ccc(C2SC(=O)NC2=O)cc1OCC` (stereo not given), the “activation” value was 2.75% [at 42.5 µM] (inactive).

With `CN1CCC[C@@H]1Cc1c[nH]c2ccc(CCS(=O)(=O)c3ccccc3)cc12`, the “activation” value was 0.534% [at 42.5 µM] (inactive).

Take `C=CCCC=C`: the Potency was 19.9 µM (active).

As for `Oc1ccccc1C=NCc1ccccc1`, the “activation” value was -0.296% [at 42.5 µM] (inactive).

`O=C1CCCCCCCCCCC(=O)OCCO1`: the “activation” value was 2.53% (inactive).

Regarding `C[C@@H]1CN(c2c(F)c(F)c3c(=O)c(C(=O)O)cn(C4CC4)c3c2F)C[C@H](C)N1`, the activation is 4.11% [at 19 µM] (inactive).

Consider `O=C(O[C@@H](C(=O)O)[C@@H](OC(=O)c1ccccc1)C(=O)O)c1ccccc1`, for which the “activation” value is -0.474% (inactive).

`CCCCc1ccc2nc(NC(=O)OC)[nH]c2c1`: the “activation” value was 1.32% [at 42.5 µM] (inactive).

For the compound `Nc1cccc(S(=O)(=O)O)c1`, the “activation” value is -0.126% (inactive).

Take `CC(=O)N(CC(O)CN(C(C)=O)c1c(I)c(C(=O)NCC(O)CO)c(I)c(C(=O)NCC(O)CO)c1I)c1c(I)c(C(=O)NCC(O)CO)c(I)c(C(=O)NCC(O)CO)c1I` (stereo not given): the “activation” value is 1.78% [at 42.5 µM] (inactive).

Consider `FC(F)(F)C(Cl)(Cl)Cl`, for which the “activation” value is -0.941% (inactive).

As to `CCCCN1C[C@H](O)[C@@H](O)[C@H](O)[C@H]1CO`, the “activation” value was 1.46% [at 42.5 µM] (inactive).

Regarding `CC(C)(C)c1ccc(OC(=O)c2ccccc2O)cc1`, the “activation” value is 3.25% (inactive).

As to `FC(F)(F)c1ccccc1`, the “activation” value was -0.701% (inactive).

Regarding `CCNCCO`, the “activation” value is 0.467% (inactive).

For `NC(=O)Cc1cccc(C(=O)c2ccccc2)c1N`, the “activation” value is 3.32% [at 42.5 µM] (inactive).

Turning to `NC(=O)NS(=O)(=O)c1ccc(Cl)cc1`, the “activation” value was 4.3% [at 42.5 µM] (inactive).

On to `CC(CNC1CCCCC1)OC(=O)c1ccccc1` (stereo not given), for which the “activation” value is -0.62% [at 42.5 µM] (inactive).

As for `COc1cc2c(cc1N)oc1ccccc12`, the “activation” value is -1.4% (inactive).

Take `CC(C)OC(C)C`: the “activation” value was -0.491% (inactive).
